Laboratory results published in PubChem BioAssay (Tox21).
Inconclusive results are not listed. The source made the active and inactive calls. Unless noted, calls come from the whole dose curve; as a rule, active = well fitted curve in the direction sought with a large enough effect in the repeat runs; inconclusive = weak or mixed curves; inactive = no such curve, though single readings can be large; an effect the other way counts as inactive or inconclusive.

What was measured:
[1] = A CellTox Green Cytotoxicity Assay to monitor cytotoxicity in HEK293 cells - 32 hour (AID 1224881); note: nearly all actives have a fitted effect of over 40% in size
Procedure, shortened: (§1)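 Cytotoxicity was tracked continuously in HEK293 cells by a DNA-binding dye excluded from viable cells. Compounds were transferred in DMSO 5 h after seeding; fluorescence was recorded at intervals up to 40 h.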

[2] = qHTS RealTime-Glo MT Cell Viability Assay in HepG2 cells - 16 hour (AID 1224885); note: nearly all actives have a fitted effect of over 50% in size
Procedure, shortened: (§2)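 qHTS, HepG2, 600 cells/well, RealTime-Glo (NanoLuc + prosubstrate) added with cells; 5 h preincubation; DMSO compound addition; 37 C; luminescence at 0/8/16/24/32/40 h.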

[3] = qHTS RealTime-Glo MT Cell Viability Assay in HEK293 cells - 24 hour (AID 1224886); note: nearly all actives have a fitted effect of over 50% in size; note: potency is the fitted concentration of half-maximal effect
Procedure, shortened: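 Assay medium contained NanoLuc luciferase plus cell-permeant prosubstrate, added with HEK293 cells at 600 cells/well. After 5 h at 37 C/5% CO2 compounds were added; plates stayed at 37 C for 40 h with serial luminescence reads.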

[4] = qHTS RealTime-Glo MT Cell Viability Assay in HEK293 cells - 8 hour (AID 1224887); note: nearly all actives have a fitted effect of over 50% in size; note: potency is the fitted concentration of half-maximal effect
Procedure, shortened: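 Nonlytic bioluminescent viability monitoring. HEK293 at 600 cells/well with reagent; 5 h settle; compound transfer by pintool; plates held at 37 C and read at set time points.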

[5] = A CellTox Green Cytotoxicity Assay to monitor cytotoxicity in HEK293 cells - 16 hour (AID 1224888); note: nearly all actives have a fitted effect of over 35% in size
Procedure, shortened: as §1

[6] = qHTS RealTime-Glo MT Cell Viability Assay in HepG2 cells - 0 hour (AID 1224889); note: nearly all actives have a fitted effect of over 50% in size
Procedure, shortened: as §2

[7] = A CellTox Green Cytotoxicity Assay to monitor cytotoxicity in HepG2 cells - 8 hour (AID 1224890); note: nearly all actives have a fitted effect of over 45% in size
Procedure, shortened: (§3)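 Real-time, homogeneous cytotoxicity readout: dead-cell DNA staining by CellTox Green in HepG2 monolayers, fluorescence measured at timed intervals up to 40 h of continuous compound exposure.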

[8] = qHTS assay to identify small molecule antagonists of the estrogen receptor alpha (ER-alpha) signaling pathway using the BG1 cell line in the presence of 0.1 nM 17-beta-estradiol - cell viability counter screen (AID 1259241); note: nearly all actives have a fitted effect of over 40% in size
Procedure, shortened: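 Viability in VM7Luc4E2 cells after 22 hr compound exposure under 0.1 nM 17beta-estradiol stimulation, by CellTiter-Fluor.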

[9] = qHTS assay to identify small molecule antagonists of the androgen receptor (AR) signaling pathway using the MDA cell line in the presence of 0.5 nM R1881 - cell viability counter screen (AID 1259242); note: nearly all actives have a fitted effect of over 45% in size
Procedure, shortened: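 Cytotoxicity toward MDA-kb2 cells is measured by CellTiter-Fluor live-cell protease fluorescence after 16 hr compound exposure at 37C in the presence of 0.5 nM R1881 stimulator.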

[10] = molecular target: Estrogen receptor (Homo sapiens) (UniProt P03372); test: qHTS assay to identify small molecule antagonists of the estrogen receptor alpha (ER-alpha) signaling pathway using the BG1 cell line in the presence of 0.1 nM 17-beta-estradiol (AID 1259244); note: nearly all actives have a fitted effect of over 50% in size
Estrogen receptor (Homo sapiens), sequence (P03372 whole entry, looked up): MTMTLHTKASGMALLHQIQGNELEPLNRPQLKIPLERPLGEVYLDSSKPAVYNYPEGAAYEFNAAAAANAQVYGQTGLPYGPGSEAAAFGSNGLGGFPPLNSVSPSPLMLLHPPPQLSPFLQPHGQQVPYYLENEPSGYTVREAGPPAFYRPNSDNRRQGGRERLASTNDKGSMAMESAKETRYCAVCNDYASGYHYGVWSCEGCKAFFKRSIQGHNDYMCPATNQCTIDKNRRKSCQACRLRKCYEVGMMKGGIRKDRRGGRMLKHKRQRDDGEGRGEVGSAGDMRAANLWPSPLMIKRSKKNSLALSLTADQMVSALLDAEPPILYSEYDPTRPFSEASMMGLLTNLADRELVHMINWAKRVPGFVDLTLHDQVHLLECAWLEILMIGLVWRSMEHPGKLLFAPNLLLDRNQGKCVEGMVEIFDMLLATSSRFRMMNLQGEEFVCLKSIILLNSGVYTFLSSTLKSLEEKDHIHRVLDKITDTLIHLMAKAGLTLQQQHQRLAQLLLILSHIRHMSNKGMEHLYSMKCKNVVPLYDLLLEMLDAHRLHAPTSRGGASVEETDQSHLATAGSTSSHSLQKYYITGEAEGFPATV
Procedure, shortened: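 After 5 days in hormone-depleted medium (charcoal-stripped serum, no phenol red), VM7Luc4E2 cells were seeded, incubated 24 h, then co-treated with compound and 0.1 nM (final) estradiol for 22 h before luminescence detection.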

[11] = qHTS assay to identify small molecule phospholipidosis (PLD) inducers (AID 1259344; active = well fitted curve in the direction sought with a large enough effect; an effect the other way counts as inactive or inconclusive)
Procedure, shortened: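 Quantitative HTS in HepG2: compound plus LipidTOX Red dye for 24 h, paraformaldehyde fixation with Hoechst 33342, widefield high-content imaging; amiodarone as positive and DMSO as negative control.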

[12] = qHTS assay to identify small molecule HDAC inhibitors (AID 1259364); note: top concentration of the series differs between compounds; nearly all actives have a fitted effect of over 45% in size
Procedure, shortened: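 Homogeneous cell-based luminescent assay of endogenous class I/II HDAC activity; HCT-116 cells, 2 h compound exposure, 30 min HDAC-Glo development at RT.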

[13] = qHTS assay to identify small molecule HDAC inhibitors - cell viability counter screen (AID 1259365)
Procedure, shortened: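 Cytotoxicity was gauged in wild-type HCT-116 cells after a brief 2hr treatment with DMSO-dissolved compounds at 37C and 5% CO2, using CellTiter-Glo luminescence developed for 30min at room temperature.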

[14] = qHTS assay to identify small molecule antagonists of the sonic hedgehog signaling (Shh) pathway - cell viability counter screen (AID 1259367); note: nearly all actives have a fitted effect of over 55% in size; note: potency is the fitted concentration of half-maximal effect
Procedure, shortened: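 Seed 3T3 Gli1-Luc cells at 2,000 per well; incubate 4 hr; add compound in DMSO, then conditioned medium; incubate at 37C with 5% CO2; add CellTiter-Fluor after 23 hr; read fluorescence 1 hr later.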

[15] = qHTS assay to identify small molecule agonists of the sonic hedgehog signaling (Shh) pathway (AID 1259368; calls by dose curve;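 note: NIH/3T3-derived 3T3Gli1-Luc cells carrying a stable Gli1-driven firefly luciferase reporter; series mostly up to about 92 µM; nearly all actives have a fitted effect of over 15% in size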)
Procedure, shortened: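 Steps: seed 3T3 Gli1-Luc cells, incubate 4 hr at 37 C, pin-transfer compounds in DMSO alongside a positive control, incubate 24 hr, add luciferase detection reagent, wait 30 min at room temperature, read luminescence.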

[16] = A CellTox Green Cytotoxicity Assay to monitor cytotoxicity in HepG2 cells - 0 hour (AID 1224882); note: nearly all actives have a fitted effect of over 35% in size
Procedure, shortened: as §3

[17] = A CellTox Green Cytotoxicity Assay to monitor cytotoxicity in HepG2 cells - 32 hour (AID 1224883); note: nearly all actives have a fitted effect of over 50% in size; note: potency is the fitted concentration of half-maximal effect
Procedure, shortened: as §3

[18] = A CellTox Green Cytotoxicity Assay to monitor cytotoxicity in HEK293 cells - 8 hour (AID 1224884); note: nearly all actives have a fitted effect of over 35% in size
Procedure, shortened: as §1

[19] = qHTS assay to identify small molecule agonists of the sonic hedgehog signaling (Shh) pathway - cell viability counter screen (AID 1259366); note: nearly all actives have a fitted effect of over 50% in size; note: potency is the fitted concentration of half-maximal effect
Procedure, shortened: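 Stable Gli1-Luc NIH/3T3 clone, 2,000 cells/well. Compound exposure 24hr at 37C. Read-out: CellTiter-Fluor fluorescence.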

[20] = molecular target: Androgen receptor (Homo sapiens) (UniProt P10275); test: qHTS assay to identify small molecule antagonists of the androgen receptor (AR) signaling pathway using the MDA cell line in the presence of 0.5 nM R1881 (AID 1259243); note: nearly all actives have a fitted effect of over 50% in size; note: potency is the fitted concentration of half-maximal effect
Androgen receptor (Homo sapiens), sequence (P10275 whole entry, looked up): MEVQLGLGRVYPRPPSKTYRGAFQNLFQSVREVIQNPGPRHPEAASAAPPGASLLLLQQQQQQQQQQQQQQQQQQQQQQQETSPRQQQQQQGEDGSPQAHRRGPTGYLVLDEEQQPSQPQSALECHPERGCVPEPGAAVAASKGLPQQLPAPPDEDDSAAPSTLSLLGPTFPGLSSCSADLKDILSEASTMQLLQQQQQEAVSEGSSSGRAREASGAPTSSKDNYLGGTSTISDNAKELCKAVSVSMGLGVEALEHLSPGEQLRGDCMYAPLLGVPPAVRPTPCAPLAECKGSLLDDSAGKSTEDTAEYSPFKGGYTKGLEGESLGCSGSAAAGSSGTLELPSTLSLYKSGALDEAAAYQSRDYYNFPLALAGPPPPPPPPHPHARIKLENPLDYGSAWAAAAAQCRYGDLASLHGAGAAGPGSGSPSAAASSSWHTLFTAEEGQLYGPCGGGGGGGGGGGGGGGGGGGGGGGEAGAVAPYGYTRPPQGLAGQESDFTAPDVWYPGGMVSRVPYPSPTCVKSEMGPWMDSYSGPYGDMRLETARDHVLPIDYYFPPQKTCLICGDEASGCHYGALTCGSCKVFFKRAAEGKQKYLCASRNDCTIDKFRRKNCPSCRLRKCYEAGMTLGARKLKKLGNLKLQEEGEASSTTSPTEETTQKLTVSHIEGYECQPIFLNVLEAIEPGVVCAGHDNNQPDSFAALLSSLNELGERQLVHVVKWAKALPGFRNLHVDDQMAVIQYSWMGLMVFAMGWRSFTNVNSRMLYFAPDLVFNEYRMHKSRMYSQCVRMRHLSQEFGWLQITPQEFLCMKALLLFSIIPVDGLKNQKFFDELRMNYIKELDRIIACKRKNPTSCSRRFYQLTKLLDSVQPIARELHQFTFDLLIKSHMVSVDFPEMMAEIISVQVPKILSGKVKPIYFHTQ
Procedure, shortened: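 Steps: seed MDA-kb2 cells, incubate 5 hr at 37C; pin-transfer compounds in DMSO; add R1881 to 0.5 nM final; incubate 16 hr; add ONE-Glo, wait 30 min at room temperature; read luminescence.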
% is set by controls: 0 for no effect and ±100 for the full control effect.

Nc1c(CC(=O)O)cccc1C(=O)c1ccc(Br)cc1
inactive: Potency [1] | Potency [2] | Potency [3] | Potency [4] | Potency [5] | Potency [6] | Potency [7] | Potency [8] | Potency [9] | Potency [10] | Potency [11] | Potency [12] | Potency [13] | Potency [14] | outcome [15]

CCCCCCCCCCCC(=O)OC[C@@H](O)[C@H]1OC[C@H](OCCO)[C@H]1OCCO
inactive: Potency [16] | Potency [17] | Potency [18] | Potency [2] | Potency [4] | Potency [5] | Potency [6] | Potency [7] | Potency [8] | Potency [9] | Potency [10] | Potency [12] | Potency [13] | Potency [19] | Potency [14] | outcome [15]

O=C(O)CC(=O)C(=O)O
inactive: Potency [17] | Potency [18] | Potency [2] | Potency [4] | Potency [6] | Potency [7] | Potency [8] | Potency [9] | Potency [13] | outcome [15]

CN(C)CCN(Cc1ccccc1)c1ccccn1
inactive: Potency [18] | Potency [2] | Potency [3] | Potency [5] | Potency [6] | Potency [7] | Potency [8] | Potency [9] | Potency [10] | Potency [11] | Potency [13] | Potency [19] | Potency [14] | outcome [15]

CC(C)O.CC(C)O.CCOC(=O)/C=C(\C)O.CCOC(=O)/C=C(\C)O.[Ti]
inactive: Potency [16] | Potency [17] | Potency [2] | Potency [4] | Potency [5] | Potency [7] | Potency [8] | Potency [9] | Potency [13] | Potency [19] | Potency [14] | outcome [15]

CN(Cc1ccc(C(C)(C)C)cc1)Cc1cccc2ccccc12
inactive: Potency [16] | Potency [18] | Potency [2] | Potency [3] | Potency [5] | Potency [6] | Potency [7] | Potency [8] | Potency [9] | Potency [10] | PLD induction [11] -0.504% [at 7.66 µM] | Potency [12] | Potency [13] | Potency [19] | Potency [14] | outcome [15]

CC(=O)c1ccc2c(c1)N(CCCN1CCC(CCO)CC1)c1ccccc1S2
active: Potency [17] 23.9 µM | Potency [19] 11.9 µM
inactive: Potency [16] | Potency [18] | Potency [2] | Potency [5] | Potency [7] | Potency [8] | Potency [10] | Potency [11] | Potency [13] | outcome [15]

C[C@H](CCC(=O)O)[C@H]1CC[C@H]2[C@@H]3CC[C@@H]4C[C@H](O)CC[C@]4(C)[C@H]3C[C@H](O)[C@]12C
inactive: Potency [2] | Potency [6] | Potency [7] | Potency [8] | Potency [9] | Potency [10] | Potency [11] | Potency [12] | Potency [13] | outcome [15]

COC(C)OC
inactive: Potency [17] | Potency [18] | Potency [2] | Potency [3] | Potency [5] | Potency [6] | Potency [7] | Potency [8] | Potency [9] | Potency [10] | Potency [12] | Potency [13] | Potency [19] | Potency [14] | outcome [15]

CCCNCC(O)COc1ccccc1C(=O)CCc1ccccc1 (stereo unspecified)
active: Potency [3] 2.13 µM | Potency [4] 2.13 µM
inactive: Potency [18] | Potency [2] | Potency [5] | Potency [6] | Potency [7] | Potency [8] | Potency [9] | Potency [12] | Potency [13] | Potency [14] | outcome [15]

CCCCCCCCO[C@@H]1O[C@H](CO)[C@@H](O)[C@H](O)[C@H]1O
inactive: Potency [16] | Potency [18] | Potency [2] | Potency [3] | Potency [4] | Potency [5] | Potency [6] | Potency [7] | Potency [8] | Potency [9] | Potency [10] | Potency [12] | Potency [19] | Potency [14] | outcome [15]

CNCCCN1c2ccccc2CCc2ccccc21
active: Potency [17] 26.8 µM
inactive: Potency [16] | Potency [18] | Potency [2] | Potency [7] | Potency [8] | Potency [10] | Potency [12] | Potency [13] | outcome [15]

C=CC(=O)OCCOCCOC(=O)C=C
inactive: Potency [16] | Potency [18] | Potency [4] | Potency [5] | Potency [6] | Potency [7] | Potency [12] | outcome [15]
active: Potency [3] 31 µM | Potency [19] 21.8 µM | Potency [14] 27.4 µM

COc1ccc(-c2nc3ccc(C4=NNC(=O)CC4C)cc3[nH]2)cc1 (stereo unspecified)
inactive: Potency [16] | Potency [18] | Potency [2] | Potency [5] | Potency [6] | Potency [7] | Potency [8] | Potency [9] | Potency [20] | Potency [10] | Potency [11] | outcome [15]
active: Potency [3] 9.52 µM

OC(CN1CCC(Cc2ccc(F)cc2)CC1)c1ccc(Cl)cc1 (stereo unspecified)
active: Potency [17] 23.9 µM | Potency [3] 9.52 µM | Potency [4] 16.9 µM | Potency [20] 29.8 µM
inactive: Potency [16] | Potency [18] | Potency [6] | Potency [11] | Potency [13] | Potency [19] | Potency [14] | outcome [15]

CC(C)=CCC/C(C)=C/CC/C(C)=C/CO
inactive: Potency [16] | Potency [18] | Potency [2] | Potency [6] | Potency [7] | Potency [8] | Potency [9] | Potency [12] | Potency [13] | Potency [19] | Potency [14] | outcome [15]
